According to the supplement of paper PMC8728848:
About 410 targets per protein were measured; listed, in parts, are those with the strongest signals and a random draw of the rest.

Columns and labels:
Assay in all cases: glycan array binding signal (z-score within array); higher = stronger binding
Conditions in all cases: glycan notation: IUPAC condensed, linker removed
[1] = biological target: GalNAc(b1-4)GlcNAc(b1-2)Man(a1-3)[GalNAc(b1-4)GlcNAc(b1-2)Man(a1-6)]Man(b1-4)GlcNAc(b1-4)GlcNAc
Method in brief: (§1)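 The Consortium for Functional Glycomics database supplied 3228 glycan arrays, of which those lacking an available protein sequence were dropped. The binding signal, a within-array Z-score, was averaged across arrays of the same protein sequence and across linkers. Negative scores can be read as non-binding.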

[2] = biological target: GlcNAc(b1-2)Man(a1-3)[GlcNAc(b1-4)][GlcNAc(b1-2)Man(a1-6)]Man(b1-4)GlcNAc(b1-4)GlcNAc
Method in brief: as §1

GlcNAc(b1-3)Gal(b1-4)Glc = biological target: GlcNAc(b1-3)Gal(b1-4)Glc
Method in brief: as §1

[3] = biological target: GlcNAc(b1-3)Gal(b1-4)GlcNAc
Method in brief: as §1

[4] = biological target: GlcNAc(b1-3)Gal(b1-4)GlcNAc(b1-2)Man(a1-3)[GlcNAc(b1-3)Gal(b1-4)GlcNAc(b1-2)Man(a1-6)]Man(b1-4)GlcNAc(b1-4)GlcNAc
Method in brief: as §1

[5] = biological target: GlcNAc(b1-3)Gal(b1-4)GlcNAc(b1-3)Gal(b1-4)GlcNAc(b1-2)Man(a1-3)[GlcNAc(b1-3)Gal(b1-4)GlcNAc(b1-3)Gal(b1-4)GlcNAc(b1-2)Man(a1-6)]Man(b1-4)GlcNAc(b1-4)GlcNAc
Method in brief: as §1

[6] = biological target: GlcNAc(b1-3)Gal(b1-4)GlcNAc(b1-6)[GlcNAc(b1-3)Gal(b1-3)]GalNAc
Method in brief: as §1

[7] = biological target: Man(a1-2)Man(a1-3)[Man(a1-2)Man(a1-6)]Man(a1-6)[Man(a1-2)Man(a1-2)Man(a1-3)]Man
Method in brief: as §1

[8] = biological target: Man(a1-3)[Man(a1-6)]Man(b1-4)GlcNAc(b1-4)[Fuc(a1-6)]GlcNAc
Method in brief: as §1

[9] = biological target: Neu5Ac(a2-3)Gal(b1-3)GlcNAc(b1-2)[Neu5Ac(a2-3)Gal(b1-3)GlcNAc(b1-4)]Man(a1-6)[Neu5Ac(a2-3)Gal(b1-3)GlcNAc(b1-2)Man(a1-3)]Man(b1-4)GlcNAc(b1-4)GlcNAc
Method in brief: as §1

[10] = biological target: Neu5Ac(a2-3)Gal(b1-4)GlcNAc(b1-2)Man
Method in brief: as §1

[11] = biological target: Neu5Ac(a2-3)Gal(b1-4)GlcNAc(b1-3)Gal(b1-4)GlcNAc(b1-2)Man(a1-3)[Neu5Ac(a2-3)Gal(b1-4)GlcNAc(b1-3)Gal(b1-4)GlcNAc(b1-2)Man(a1-6)]Man(b1-4)GlcNAc(b1-4)GlcNAc
Method in brief: as §1

[12] = biological target: Neu5Ac(a2-3)Gal(b1-4)GlcNAc(b1-3)Gal(b1-4)GlcNAc(b1-3)[Neu5Ac(a2-3)Gal(b1-4)GlcNAc(b1-3)Gal(b1-4)GlcNAc(b1-6)]GalNAc
Method in brief: as §1

[13] = biological target: Neu5Ac(a2-3)Gal(b1-4)[Fuc(a1-3)]GlcNAc(b1-2)Man
Method in brief: as §1

[14] = biological target: Neu5Ac(a2-6)Gal(b1-4)GlcNAc(b1-2)Man(a1-3)[GlcNAc(b1-2)Man(a1-6)]Man(b1-4)GlcNAc(b1-4)GlcNAc
Method in brief: as §1

[15] = biological target: Neu5Ac(a2-6)Gal(b1-4)GlcNAc(b1-2)Man(a1-6)Man(b1-4)GlcNAc(b1-4)GlcNAc
Method in brief: as §1

[16] = biological target: Neu5Ac(a2-6)Gal(b1-4)GlcNAc(b1-3)Gal(b1-4)GlcNAc(b1-2)Man(a1-3)[Neu5Ac(a2-6)Gal(b1-4)GlcNAc(b1-3)Gal(b1-4)GlcNAc(b1-2)Man(a1-6)]GalNAc
Method in brief: as §1

[17] = biological target: Neu5Ac(a2-6)Gal(b1-4)GlcNAc(b1-3)Gal(b1-4)GlcNAc(b1-3)[Neu5Ac(a2-6)Gal(b1-4)GlcNAc(b1-3)Gal(b1-4)GlcNAc(b1-6)]GalNAc
Method in brief: as §1

[18] = biological target: Neu5Ac(a2-6)Gal(b1-4)GlcNAc(b1-3)Gal(b1-4)[Fuc(a1-3)]GlcNAc(b1-3)Gal(b1-4)[Fuc(a1-3)]GlcNAc
Method in brief: as §1

Neu5Ac(a2-6)GalNAc = biological target: Neu5Ac(a2-6)GalNAc
Method in brief: as §1

[19] = biological target: Neu5Ac(a2-6)GalNAc(b1-4)GlcNAc6S
Method in brief: as §1

[20] = biological target: Neu5Ac(a2-8)Neu5Ac(a2-3)Gal(b1-4)Glc
Method in brief: as §1

[21] = biological target: Neu5Ac(a2-8)Neu5Ac(a2-8)Neu5Ac(a2-8)Neu5Ac(a2-3)[GalNAc(b1-4)]Gal(b1-4)Glc
Method in brief: as §1

Neu5Ac(b2-6)GalNAc = biological target: Neu5Ac(b2-6)GalNAc
Method in brief: as §1

[22] = biological target: Neu5Ac9Ac(a2-3)Gal(b1-3)GlcNAc
Method in brief: as §1

[23] = biological target: Neu5Gc(a2-6)Gal(b1-4)GlcNAc
Method in brief: as §1

Neu5Gc(a2-6)GalNAc = biological target: Neu5Gc(a2-6)GalNAc
Method in brief: as §1

[24] = biological target: Neu5Gc(a2-8)Neu5Gc(a2-3)Gal(b1-4)GlcNAc
Method in brief: as §1

B1: Aap lectin (Staphylococcus epidermidis) (protein)
chain: VNLNYSSPFMSLLSMPADSSSNNTKNTIDIPPTTVKGRDNYDFYGRVDIESNPTDLNATNLTRYNYGQPPGTTTAGAVQFKNQVSFDKDFDFNIRVANNRQSNTTGADGWGFMFSKKDGDDFLKNGGILREKGTPSAAGFRIDTGYYNNDPLDKIQKQAGQGYRGYGTFVKNDSQGNTSKVGSGTPSTDFLNYADNTTNDLDGKFHGQKLNNVNLKYNASNQTFTATYAGKTWTATLSELGLSPTDSYNFLVTSS
[1]
  glycan array binding signal (z-score): 3.29
[2]
  glycan array binding signal (z-score): -0.698
GlcNAc(b1-3)Gal(b1-4)Glc
  glycan array binding signal (z-score): 0.941
[3]
  glycan array binding signal (z-score): -0.278
[4]
  glycan array binding signal (z-score): 0.543
[5]
  glycan array binding signal (z-score): 3.83
[6]
  glycan array binding signal (z-score): -0.968
[7]
  glycan array binding signal (z-score): -0.858
[8]
  glycan array binding signal (z-score): -0.887
[9]
  glycan array binding signal (z-score): -0.885
[10]
  glycan array binding signal (z-score): -0.335
[11]
  glycan array binding signal (z-score): -0.87
[12]
  glycan array binding signal (z-score): -0.88
[13]
  glycan array binding signal (z-score): -0.708
[14]
  glycan array binding signal (z-score): -0.88
[15]
  glycan array binding signal (z-score): -0.806
[16]
  glycan array binding signal (z-score): -0.905
[17]
  glycan array binding signal (z-score): 2.93
[18]
  glycan array binding signal (z-score): -0.333
Neu5Ac(a2-6)GalNAc
  glycan array binding signal (z-score): -0.816
[19]
  glycan array binding signal (z-score): -1.16
[20]
  glycan array binding signal (z-score): -0.83
[21]
  glycan array binding signal (z-score): -0.444
Neu5Ac(b2-6)GalNAc
  glycan array binding signal (z-score): -0.527
[22]
  glycan array binding signal (z-score): 0.704
[23]
  glycan array binding signal (z-score): -0.275
Neu5Gc(a2-6)GalNAc
  glycan array binding signal (z-score): -0.523
[24]
  glycan array binding signal (z-score): 1.51
